# PubChem BioAssay AID588676 (Johns Hopkins Ion Channel Center, 2011)
# In all, about 310,000 compounds went through this assay and about 3,900 (1.3%) were called active.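 The calls were made as follows: active = calcium-response B-score plate-corrected more than 3 library SD below zero, starting fluorescence within 5 deviations, no agonist response on first addition; inactive = the rest.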 For the sample, actives were picked, then their nearest neighbours and some compounds at random.
# Target: Mas-related G-protein coupled receptor member X1 (Homo sapiens) (UniProt Q96LB2)
# Sequence (Q96LB2 whole entry, looked up): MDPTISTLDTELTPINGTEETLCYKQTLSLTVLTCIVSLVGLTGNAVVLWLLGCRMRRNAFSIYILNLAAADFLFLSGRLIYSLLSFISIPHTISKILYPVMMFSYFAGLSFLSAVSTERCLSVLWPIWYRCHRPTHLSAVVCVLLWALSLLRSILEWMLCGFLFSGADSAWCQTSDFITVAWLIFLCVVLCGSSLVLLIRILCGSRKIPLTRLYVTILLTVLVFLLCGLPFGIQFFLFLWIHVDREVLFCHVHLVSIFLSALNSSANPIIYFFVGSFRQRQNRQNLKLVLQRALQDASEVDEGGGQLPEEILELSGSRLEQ
# Assay: antagonists of human MrgX1 receptor, primary screen, HEK293 cells, Fluo-4 calcium flux (AID 588676);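 as to B-score: peak minus trough fluorescence over baseline after final BAM8-22 challenge near maximal dose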
# Conditions: Fluo-4, BAM8-22 antagonism, at 10 µM; hits give low values
row,Structure (SMILES),B-score
1,CCN1CCN(C2CCCCC2NS(=O)(=O)c2ccc(Cl)cc2)CC1 (centres undefined),inactive
2,O=c1cc(CO)oc(C(Nc2cccc(C(F)(F)F)c2)c2ccccn2)c1O (centres undefined),inactive
3,COc1ccc(C(=O)CSc2nccc(=O)[nH]2)cc1,inactive
4,c1ccc(COc2ccccc2CNCc2cccnc2)cc1,-6.34 (active)
5,CCC(=O)NC(NCC1CCCO1)C(Cl)(Cl)Cl (centres undefined),inactive
6,CCOc1ccc(CCNC(=O)C2CCN(c3ccc(N4CCOCC4)nn3)CC2)cc1OCC,inactive
7,CCCCN(C(=O)CCNC(=O)NC12CC3CC(CC(C3)C1)C2)c1c(N)n(CCCC)c(=O)[nH]c1=O,inactive
8,O=C(CN1CCSCC1)N/N=C/c1ccc(Cl)cc1,inactive
9,Cn1nc(C(C)(C)C)c(NC(=O)c2sccc2Cl)c1C(C)(C)C,inactive
10,CCCc1nnc(NC(=O)c2cc(OC)cc(OC)c2)s1,inactive
11,Cc1cccc(N(CC(=O)Nc2ccc(-c3nc4ccc(C)cc4s3)cc2)S(C)(=O)=O)c1,inactive
12,COc1cc(NC(=S)NCc2ccco2)c(OC)cc1Cl,inactive
13,Cc1ccc(S(=O)(=O)n2nc(OC(=O)C(C)(C)C)cc2N)cc1,-8.79 (active)
14,CC(NC(=O)CCCC1CCCCC1)c1ccc(S(N)(=O)=O)cc1 (centres undefined),inactive
15,Cn1sc(=O)c2cc(S(=O)(=O)NC3CC3)ccc21,inactive
16,COc1c(Br)cc2c(C)c(C(=O)N3CCOCC3)oc2c1Br,inactive
17,NC(=O)c1ccccc1N=Cc1ccc2ccccc2c1,inactive
18,CCc1nnc(NC(=O)c2sc3nc(C)cc(COC)c3c2N)s1,inactive
19,C(=N\n1cnnc1)/c1cccnc1,-4.63 (active)
20,COc1ccc(-c2[nH]nc(-c3ccccc3)c2-c2nc3ccccc3[nH]2)cc1,inactive
21,Cc1c(Cl)cccc1NC(=O)NCCCN1CCCC1=O,inactive
22,CCOC(=O)c1c(NC(=O)CSc2nccc(=O)[nH]2)sc(C)c1C,inactive
23,CCN(CC)c1ccc(NC(=O)c2ccc(=O)[nH]c2)cc1S(=O)(=O)Nc1ccc(OC)cc1,-4.78 (active)
24,Fc1ccccc1COc1ccccc1CNCc1ccncc1,inactive
25,CCOc1ccc(C(C)=O)cc1COC(=O)CN1C(=O)NC2(CCCC2)C1=O,inactive

row,Structure (SMILES),B-score
1,O=C(/C=C/c1ccc(Cl)cc1Cl)NCc1ccco1,inactive
2,Cc1cccc(C)c1NC1=NC(=S)N(c2ccc(N(C)C)cc2)C1(C)C,inactive
3,CCN(Cc1ccccc1)S(=O)(=O)c1cc(C(=O)O)ccc1OC,inactive
4,COC(=O)c1sccc1NS(=O)(=O)c1ccc(F)cc1F,-4.66 (active)
5,CC(Oc1ccc(F)cc1)C(=O)Nc1ccccc1C(=O)NC1CC1 (centres undefined),-5.83 (active)
6,COc1ccc(N2CCN(C(=O)c3cn(C)c4ccc(S(=O)(=O)N5CCOCC5)cc4c3=O)CC2)cc1,inactive
7,Cc1nc(N2CCN(c3ccccn3)CC2)c2c(C)c(C(=O)Nc3ccc(F)c(Cl)c3)sc2n1,-5.65 (active)
8,COc1ccc(C(=O)N(Cc2ccc(N(C)C)cc2)C2CCS(=O)(=O)C2)cc1 (centres undefined),inactive
9,CCOC(=O)N1CCN(C(=O)c2cn(C)c3ccc(S(=O)(=O)N(CC)CC)cc3c2=O)CC1,inactive
10,NC(=O)C1(C(N)=O)OC1c1ccc(Cl)cc1Cl (centres undefined),inactive
11,O=[N+]([O-])c1cc(Cl)cc(/C=N/NC(=S)Nc2cc(S(=O)(=O)N3CCOCC3)ccc2Cl)c1O,-7.04 (active)
12,COc1ccc(C2CC(c3ccc(Cl)cc3Cl)Nc3nc(N)nn32)cc1OC (centres undefined),inactive
13,COc1ccc(CCNC(=O)CCc2cn(C)c3ccccc23)c(OC)c1,inactive
14,O=C(O)CCc1nc2cc(Cl)ccc2n(Cc2ccccc2)c1=O,inactive
15,O=C(CCN1C(=O)C2C3C=CC(C3)C2C1=O)Oc1ccc2ccccc2c1 (centres undefined),inactive
16,COc1cc(C(C)=O)ccc1OC(=O)CN1C(=O)c2ccccc2C1=O,inactive
17,O=C(CSc1ncccn1)NCCc1ccccc1,inactive
18,O=c1cc(CO)oc(C(Nc2cccc([N+](=O)[O-])c2)c2ccccn2)c1O (centres undefined),-4.59 (active)
19,CCOC(=O)Cc1csc(NC(=O)COc2ccc3c(C)cc(=O)oc3c2)n1,inactive
20,CCCCC1(C(=O)OCC)NC(c2ccc(O)cc2)C2C(=O)N(c3ccccc3)C(=O)C21 (centres undefined),inactive
21,CCc1ccc(C(=O)NC(=S)Nc2ccccc2N2CCOCC2)cc1,inactive
22,O=C(NCCc1csc(-c2ccccc2)n1)c1ccccc1F,inactive
23,O=C(NCCN1CCOCC1)c1ccc(/C=C2\Sc3ccccc3N(Cc3ccc(F)cc3)C2=O)cc1,inactive
24,CCCCCc1nnc(NC(=O)c2ccc(=O)n(C)n2)s1,inactive
